Compound in the assay: CC1Cc2ccccc2N1C(=O)C1CCCN(C1)C(=O)CCl (mixture of isomers) [TRIM25 ligand 11 (diastereomer mixture)]
Description: probe-labelled cysteine peptide fold change vs DMSO (competition) (log2 fold change); higher = less target engagement (more negative = stronger competition). The following applies: THP-1, incubation time: 4 h.

Of roughly 21,000 targets only a part is listed; those with the largest changes were picked by preference.
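Also: competitive chemoproteomic profiling in live THP-1 cells with an iodoacetamide desthiobiotin (IA-DTB) probe, comparing probe-labelled peptide intensities in compound-treated cells against DMSO-treated controls.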

Chain of UniProt Q9Y6X3 (Q9Y6X3 whole entry, looked up): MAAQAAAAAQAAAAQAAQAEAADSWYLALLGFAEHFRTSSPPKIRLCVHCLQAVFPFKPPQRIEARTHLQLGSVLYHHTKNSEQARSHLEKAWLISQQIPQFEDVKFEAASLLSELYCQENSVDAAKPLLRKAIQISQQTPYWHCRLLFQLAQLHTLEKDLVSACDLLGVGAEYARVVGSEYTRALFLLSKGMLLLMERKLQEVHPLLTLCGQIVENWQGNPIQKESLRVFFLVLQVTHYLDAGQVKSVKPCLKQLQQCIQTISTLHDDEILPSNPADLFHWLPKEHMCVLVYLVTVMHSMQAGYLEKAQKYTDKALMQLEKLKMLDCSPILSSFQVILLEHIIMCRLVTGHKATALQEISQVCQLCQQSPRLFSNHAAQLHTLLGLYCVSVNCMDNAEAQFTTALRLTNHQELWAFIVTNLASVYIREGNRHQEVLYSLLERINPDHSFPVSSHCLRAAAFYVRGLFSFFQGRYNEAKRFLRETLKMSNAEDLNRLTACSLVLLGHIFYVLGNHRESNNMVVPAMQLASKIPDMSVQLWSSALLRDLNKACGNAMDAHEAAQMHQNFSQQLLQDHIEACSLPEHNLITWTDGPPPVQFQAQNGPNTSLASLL
Chain of UniProt Q9HBH9 (Q9HBH9 whole entry, looked up): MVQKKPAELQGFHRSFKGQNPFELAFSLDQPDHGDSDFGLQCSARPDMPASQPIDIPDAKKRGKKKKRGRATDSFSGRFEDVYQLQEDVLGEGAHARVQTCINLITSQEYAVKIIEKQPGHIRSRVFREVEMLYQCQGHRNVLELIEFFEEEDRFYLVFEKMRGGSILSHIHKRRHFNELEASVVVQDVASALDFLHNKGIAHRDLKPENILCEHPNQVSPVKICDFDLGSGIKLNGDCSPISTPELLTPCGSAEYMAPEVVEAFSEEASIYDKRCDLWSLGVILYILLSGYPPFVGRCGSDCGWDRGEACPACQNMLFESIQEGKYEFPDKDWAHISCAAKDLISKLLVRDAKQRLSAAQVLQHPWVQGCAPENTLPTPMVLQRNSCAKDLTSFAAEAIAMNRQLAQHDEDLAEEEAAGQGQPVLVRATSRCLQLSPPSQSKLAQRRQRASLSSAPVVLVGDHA
Chain of UniProt Q9NR45 (Q9NR45 whole entry, looked up): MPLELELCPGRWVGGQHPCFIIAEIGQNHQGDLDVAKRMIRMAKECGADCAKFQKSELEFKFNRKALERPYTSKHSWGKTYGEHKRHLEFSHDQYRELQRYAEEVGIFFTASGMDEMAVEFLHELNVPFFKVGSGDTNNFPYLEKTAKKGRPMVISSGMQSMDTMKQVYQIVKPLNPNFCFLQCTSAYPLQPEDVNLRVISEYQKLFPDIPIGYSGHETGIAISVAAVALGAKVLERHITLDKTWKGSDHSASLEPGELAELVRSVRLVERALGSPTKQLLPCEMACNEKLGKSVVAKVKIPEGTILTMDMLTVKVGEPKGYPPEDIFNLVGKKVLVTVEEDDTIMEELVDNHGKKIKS
Chain of UniProt P49959 (P49959 whole entry, looked up): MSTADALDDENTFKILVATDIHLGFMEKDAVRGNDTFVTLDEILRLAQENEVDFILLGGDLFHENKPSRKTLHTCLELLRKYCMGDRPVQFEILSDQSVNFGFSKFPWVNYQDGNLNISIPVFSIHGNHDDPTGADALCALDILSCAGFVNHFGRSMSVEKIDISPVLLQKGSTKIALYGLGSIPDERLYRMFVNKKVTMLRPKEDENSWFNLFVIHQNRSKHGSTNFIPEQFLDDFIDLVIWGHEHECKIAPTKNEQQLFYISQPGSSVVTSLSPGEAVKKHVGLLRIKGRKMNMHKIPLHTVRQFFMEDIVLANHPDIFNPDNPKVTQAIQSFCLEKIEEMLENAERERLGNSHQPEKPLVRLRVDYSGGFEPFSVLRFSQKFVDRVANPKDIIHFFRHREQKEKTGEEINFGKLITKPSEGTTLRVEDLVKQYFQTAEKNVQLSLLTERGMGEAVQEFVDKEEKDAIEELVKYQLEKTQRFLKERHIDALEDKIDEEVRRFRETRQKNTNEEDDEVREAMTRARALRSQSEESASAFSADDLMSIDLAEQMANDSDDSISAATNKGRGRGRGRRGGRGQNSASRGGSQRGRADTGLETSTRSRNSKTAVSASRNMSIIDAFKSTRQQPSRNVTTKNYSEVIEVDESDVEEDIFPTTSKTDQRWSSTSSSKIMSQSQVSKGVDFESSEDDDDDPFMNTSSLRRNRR
Chain of UniProt P08582 (P08582 whole entry, looked up): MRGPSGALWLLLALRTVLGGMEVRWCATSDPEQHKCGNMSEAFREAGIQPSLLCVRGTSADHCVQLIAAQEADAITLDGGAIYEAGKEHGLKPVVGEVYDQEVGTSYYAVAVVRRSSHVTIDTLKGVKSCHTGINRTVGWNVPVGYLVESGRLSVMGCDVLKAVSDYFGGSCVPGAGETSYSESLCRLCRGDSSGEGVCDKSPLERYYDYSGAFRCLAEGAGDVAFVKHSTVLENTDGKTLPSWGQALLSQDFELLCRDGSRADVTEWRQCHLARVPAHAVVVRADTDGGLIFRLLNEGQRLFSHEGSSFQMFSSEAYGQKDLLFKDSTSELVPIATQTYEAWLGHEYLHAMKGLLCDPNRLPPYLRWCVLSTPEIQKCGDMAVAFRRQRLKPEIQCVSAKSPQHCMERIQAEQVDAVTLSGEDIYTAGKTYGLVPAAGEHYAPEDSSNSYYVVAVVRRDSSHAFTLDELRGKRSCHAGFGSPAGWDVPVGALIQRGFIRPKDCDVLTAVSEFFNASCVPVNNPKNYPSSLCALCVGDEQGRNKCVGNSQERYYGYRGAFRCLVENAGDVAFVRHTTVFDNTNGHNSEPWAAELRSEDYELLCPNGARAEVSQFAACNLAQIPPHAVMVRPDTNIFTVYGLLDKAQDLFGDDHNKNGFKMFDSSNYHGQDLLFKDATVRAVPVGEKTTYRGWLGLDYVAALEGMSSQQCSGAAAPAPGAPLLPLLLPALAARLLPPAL
Chain of UniProt Q14764 (Q14764 whole entry, looked up): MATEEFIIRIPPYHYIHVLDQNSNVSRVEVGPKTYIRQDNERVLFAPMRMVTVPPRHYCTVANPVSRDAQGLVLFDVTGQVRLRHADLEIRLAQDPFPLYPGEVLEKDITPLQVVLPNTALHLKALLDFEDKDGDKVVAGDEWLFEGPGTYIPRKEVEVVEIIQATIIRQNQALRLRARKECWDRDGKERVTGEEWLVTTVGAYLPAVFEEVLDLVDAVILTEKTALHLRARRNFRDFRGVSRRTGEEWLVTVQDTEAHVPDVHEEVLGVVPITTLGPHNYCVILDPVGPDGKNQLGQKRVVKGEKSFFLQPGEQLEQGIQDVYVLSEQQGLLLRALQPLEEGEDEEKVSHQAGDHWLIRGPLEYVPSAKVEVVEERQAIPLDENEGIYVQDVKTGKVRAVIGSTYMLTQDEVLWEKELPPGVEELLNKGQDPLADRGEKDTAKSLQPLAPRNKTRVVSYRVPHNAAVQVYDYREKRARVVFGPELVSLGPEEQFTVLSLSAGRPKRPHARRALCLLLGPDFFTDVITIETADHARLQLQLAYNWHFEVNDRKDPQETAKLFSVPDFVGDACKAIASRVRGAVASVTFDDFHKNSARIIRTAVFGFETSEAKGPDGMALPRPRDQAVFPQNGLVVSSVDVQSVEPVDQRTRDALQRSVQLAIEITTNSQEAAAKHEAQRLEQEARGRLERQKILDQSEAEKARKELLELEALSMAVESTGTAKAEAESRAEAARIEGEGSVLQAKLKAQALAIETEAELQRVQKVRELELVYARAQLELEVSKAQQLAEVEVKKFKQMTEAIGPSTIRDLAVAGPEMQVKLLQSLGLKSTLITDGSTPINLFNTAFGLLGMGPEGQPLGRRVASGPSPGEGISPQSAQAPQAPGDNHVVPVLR
Chain of UniProt Q14149 (Q14149 whole entry, looked up): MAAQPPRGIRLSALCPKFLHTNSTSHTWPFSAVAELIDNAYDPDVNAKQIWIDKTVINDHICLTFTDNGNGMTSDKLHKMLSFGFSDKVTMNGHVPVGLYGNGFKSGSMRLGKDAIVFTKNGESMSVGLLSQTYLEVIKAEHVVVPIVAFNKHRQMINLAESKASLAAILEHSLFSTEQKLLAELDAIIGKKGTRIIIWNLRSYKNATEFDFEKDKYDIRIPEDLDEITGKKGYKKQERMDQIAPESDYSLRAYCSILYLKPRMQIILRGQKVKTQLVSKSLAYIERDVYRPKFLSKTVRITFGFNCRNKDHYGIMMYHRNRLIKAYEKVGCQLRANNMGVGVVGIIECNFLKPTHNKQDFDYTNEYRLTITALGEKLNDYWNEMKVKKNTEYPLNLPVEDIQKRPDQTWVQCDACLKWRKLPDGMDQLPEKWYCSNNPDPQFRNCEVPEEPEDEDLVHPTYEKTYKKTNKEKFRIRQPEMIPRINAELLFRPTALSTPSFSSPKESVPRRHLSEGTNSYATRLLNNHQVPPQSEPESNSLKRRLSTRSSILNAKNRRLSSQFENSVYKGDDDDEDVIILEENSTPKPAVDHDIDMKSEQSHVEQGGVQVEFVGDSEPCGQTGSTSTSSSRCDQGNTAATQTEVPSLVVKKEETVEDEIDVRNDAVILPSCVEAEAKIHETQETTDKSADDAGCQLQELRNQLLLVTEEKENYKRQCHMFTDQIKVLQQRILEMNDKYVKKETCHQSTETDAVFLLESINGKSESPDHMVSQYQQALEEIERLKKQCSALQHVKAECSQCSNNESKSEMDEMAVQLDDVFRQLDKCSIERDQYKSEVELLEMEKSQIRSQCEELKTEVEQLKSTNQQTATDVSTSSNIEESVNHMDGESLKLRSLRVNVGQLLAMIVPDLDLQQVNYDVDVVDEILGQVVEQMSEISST

As for “MDN1_Q9NU22_4604_HLFFSQSCSLLVR (UniProt Q9NU22)”, the “probe-labelled cysteine peptide fold change” value was found to be 0.142 (10 µM) and 0.423 (50 µM).

On to “MVP_Q14764_515_ALCLLLGPDFFTDVITIETADHAR (UniProt Q14764)”, for which the “probe-labelled cysteine peptide fold change” value (10 µM) is 0.505 and the “probe-labelled cysteine peptide fold change” value (50 µM) came out at 0.893.

With “MRE11_P49959_249_HGSTNFIPEQFLDDFIDLVIWGHEHECK (UniProt P49959)”, the “probe-labelled cysteine peptide fold change” value (10 µM) is -0.0677 and the “probe-labelled cysteine peptide fold change” value (50 µM) was -0.0212.

For “MYH3_P11055_1412_CASLEK<|>MYH1_P12882_1415_CASLEK<|>MYH8_P13535_1414_CASLEK<|>MYH2_Q9UKX2_1417_CASLEK<|>MYH13_Q9UKX3_1415_CASLEK<|>MYH4_Q9Y623_1415_CASLEK (UniProt Q9Y623+Q9UKX3+Q9UKX2+P13535+P12882+P11055)”, the “probe-labelled cysteine peptide fold change” value is 0.356 (10 µM) and 0.307 (50 µM).

Consider “MELTF_P08582_603_SEDYELLCPNGAR (UniProt P08582)”, for which the “probe-labelled cysteine peptide fold change” value is, setting by setting: (10 µM) 0.0149; (50 µM) 0.0229.

As for “MFSD2A_Q8NA29_44_KQQLSVCNK (UniProt Q8NA29)”, the “probe-labelled cysteine peptide fold change” value is -0.207 (10 µM) and -0.294 (50 µM).

In the case of “NANS_Q9NR45_19_WVGGQHPCFIIAEIGQNHQGDLDVAK (UniProt Q9NR45)”, the “probe-labelled cysteine peptide fold change” value came out at 0.0689 (10 µM) and 0.0782 (50 µM).

With “METTL13_Q8N6R0_226_FRPVPGSALQIFELCAQEQR (UniProt Q8N6R0)”, the “probe-labelled cysteine peptide fold change” value reads like this: (10 µM) 0.025; (50 µM) -0.292.

Regarding “MRPL45_Q9BRJ2_151_DIFIEAHLCLNNSDHDR (UniProt Q9BRJ2)”, the “probe-labelled cysteine peptide fold change” value runs as follows: (10 µM) -0.648; (50 µM) -0.159.

In the case of “MKNK2_Q9HBH9_136_EVEMLYQCQGHR (UniProt Q9HBH9)”, the “probe-labelled cysteine peptide fold change” value worked out at 0.495 (10 µM) and 0.556 (50 µM).

“MORC3_Q14149_744_ETCHQSTETDAVFLLESINGK (UniProt Q14149)”: the “probe-labelled cysteine peptide fold change” value by setting is: (10 µM) 0.143; (50 µM) -0.605.

For the target “MAU2_Q9Y6X3_145_AIQISQQTPYWHCR (UniProt Q9Y6X3)”, the “probe-labelled cysteine peptide fold change” value by setting is: (10 µM) -0.167; (50 µM) 0.0177.

In the case of “MACF1_Q9UPN3_3619_QQNTCHQQLEDLCSWVGQAER (UniProt Q9UPN3)”, the “probe-labelled cysteine peptide fold change” value is, setting by setting: (10 µM) -0.474; (50 µM) 0.118.

The record behind these values is the supplement of paper PMC12067093, “Discovery and optimisation of a covalent ligand for TRIM25 and its application to targeted protein ubiquitination” (Chemical Science, 2025).
